SENP8 block-1: blocks human SENP8 cleavage of Nedd8 substrate | Q96LD8 | recombinant SENP8, Nedd8 substrate fluorescence | inhibition, % at 20 µM | hit rate 0.64% among 360,000; in the data active means inhibition mostly above about 40%, no sharp cut-off; inactive means mostly below about 27%
Target sequence (Q96LD8 whole entry, looked up): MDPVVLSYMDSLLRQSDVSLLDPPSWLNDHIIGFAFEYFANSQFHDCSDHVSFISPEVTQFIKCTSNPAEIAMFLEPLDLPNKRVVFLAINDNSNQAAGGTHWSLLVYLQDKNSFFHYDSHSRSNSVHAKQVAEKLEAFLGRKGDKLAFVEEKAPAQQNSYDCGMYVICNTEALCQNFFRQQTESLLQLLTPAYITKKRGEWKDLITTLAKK
SENP6 inh: inhibitors of human SENP6 protease | Q9GZR1 | Recombinant SENP6 catalytic domain, aminoluciferin luminescence | inhibition, % at 10 µM | hit rate 1.8% among 330,000 | AID 2599;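 active means inhibition above about 50% at the single tested dose, limit read from the data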
SENP7 inh: SENP7 protease inhibition | Q9BQF6 | recombinant SENP7, Z-RLRGG-aminoluciferin luminescence, 40 min | inhibition, % at 5 µM | hit rate 1.5% among 330,000 | AID 434973;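 active means inhibition above about 50% at the single test dose, limit read from the data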
Target sequence (Q9BQF6 706-1050 limits assumed): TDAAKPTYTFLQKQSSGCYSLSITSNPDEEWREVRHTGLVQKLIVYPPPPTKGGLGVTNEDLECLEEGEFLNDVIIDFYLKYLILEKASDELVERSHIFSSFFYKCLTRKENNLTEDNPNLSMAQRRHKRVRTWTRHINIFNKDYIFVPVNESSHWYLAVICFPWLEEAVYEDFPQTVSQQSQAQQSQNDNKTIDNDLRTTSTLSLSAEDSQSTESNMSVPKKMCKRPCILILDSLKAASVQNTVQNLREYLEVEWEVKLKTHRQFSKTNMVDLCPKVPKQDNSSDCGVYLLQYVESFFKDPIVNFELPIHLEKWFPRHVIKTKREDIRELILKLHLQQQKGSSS
Platelet DG rel: modulates dense granule release in human platelets | human platelet-rich plasma, SFLLRN dense granule ATP release, luminescence | inhibition, %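 (compounds screened at 7.5 µM in platelet-rich plasma)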 | hit rate 0.22% among 300,000 | AID 1663;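 active means mean replicate score, as percent of positive control, at or above 50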
HSP90 inh: blocks HSP90-mediated luciferase refolding in reticulocyte lysate. inhibition, % at 5.6 µM. Rabbit reticulocyte lysate, luciferase refolding luminescence, 3 h. hit rate 0.91% among 290,000. AID 1789;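 active means inhibition above the screen-wide mean plus 3 SD, computed separately per campaign, cut at about 16% in these data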;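 further: inhibitors lower the luminescence because luciferase stays unfolded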
SENP8 block-2: SENP8 protease inhibition; Q96LD8; purified SENP8, Z-RLRGG-aminoluciferin cleavage, luminescence; inhibition, % at 10 µM; hit rate 1.2% among 330,000; AID 2540; in the data active means inhibition above about 50%
SENP8 confirm: confirmation of human SENP8 protease inhibitors; shares compounds with SENP7 inh; Recombinant SENP8, Z-RLRGG-aminoluciferin luminescence, 60 min; inhibition, % at 12.5 µM; hit rate 40% among 6,200; AID 488912;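 active means mean inhibition across replicates above about 50%, limit read from the data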
SENP6 conf: confirmation of human SENP6 protease inhibitors. shares compounds with SENP7 inh. recombinant SENP6, Z-RLRGG-aminoluciferin luminescence. inhibition, % at 12.5 µM. hit rate 58% among 6,200. AID 488915
SENP7 confirm: human SENP7 inhibition, confirmed; shares compounds with SENP7 inh; inhibition, % at 12.5 µM; AID 488917; hit rate 69% among 6,200; recombinant SENP7, Z-RLRGG-aminoluciferin luminescence, 40 min
Casp3 SENP sel: inhibits human caspase-3 in SENP selectivity test. purified caspase-3, Z-DEVD-aminoluciferin luminescence, 60 min. inhibition, % at 12.5 µM. AID 488918. shares compounds with SENP7 inh. hit rate 60% among 6,200;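 active means mean inhibition above about 50%, limit read from the data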
Luc interf: counter-screen for SENP inhibitors: luminescence interference; shares compounds with SENP7 inh; Pre-incubated SENP8/Z-RLRGG-aminoluciferin, luciferase luminescence interference; inhibition, % at 12.5 µM; hit rate 39% among 6,200; AID 488919;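 active means mean inhibition above about 50% when retested at one dose, limit read from the data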
Large screens that a line does not name were inactive (follow-up assays come after a bar, where shown). Only some compounds are listed: those with a hit (about 2.8% of all), similar ones and a draw of the others.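 How the source made its calls, unless noted: active means mean inhibition above about 50% in the one-dose retest (limit read from the data); inactive means the rest.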

CCOC(=O)Nc1cccc(C(=O)O)c1	SENP6 inh 61, SENP7 inh 55 | SENP8 confirm 52 | SENP6 conf 54 | SENP7 confirm 86 | Casp3 SENP sel inactive | Luc interf 71
COc1cccc(/C=N/NC(=O)N/N=C/c2cccc(OC)c2O)c1O	SENP8 block-2 50 | SENP8 confirm inactive | SENP6 conf inactive | SENP7 confirm 65 | Casp3 SENP sel 61 | Luc interf inactive
CC1(C)CC(=O)c2sc(NC(=O)c3ccccc3)nc2C1	SENP7 inh 57, SENP8 block-2 55 (no result: SENP8 block-1) | SENP8 confirm 60 | SENP6 conf 51 | SENP7 confirm 65 | Casp3 SENP sel 75 | Luc interf 64
CC(=O)Nc1ccc(S(=O)(=O)N2CCN(Cc3cccc([N+](=O)[O-])c3)CC2)cc1	none
c1ccc(-c2csc(NC3CCCCC3)n2)cc1	SENP6 inh 66.0 | SENP8 confirm 83.0 | SENP6 conf 82.5 | SENP7 confirm 95.2 | Casp3 SENP sel 62.4 | Luc interf 67.1
Cc1ccc(S(C)(=O)=N/C=C2\C(=O)c3sccc3N(C)S2(=O)=O)cc1 (stereo unspecified)	none
O=C(O)CCCc1ccc2c(c1)CCc1ccccc1-2	SENP6 inh 50 (no result: HSP90 inh) | SENP8 confirm 77 | SENP6 conf 76 | SENP7 confirm 88 | Casp3 SENP sel 68 | Luc interf 81
C=CCNCCOc1ccc(C)cc1[N+](=O)[O-]	none
COc1cccc(OCc2nc3ccccc3[nH]2)c1	SENP6 inh 67, SENP7 inh 74, SENP8 block-2 65 | SENP8 confirm 73 | SENP6 conf 72 | SENP7 confirm 93 | Casp3 SENP sel 86 | Luc interf 75
O=C(Cc1csc(NC(=O)Nc2cccc(Cl)c2)n1)NC1CCCC1	none (no result: HSP90 inh)
O=C(Nc1ccc(F)cc1)Oc1ccc[nH]c1=O	SENP7 inh 53 | SENP8 confirm inactive | SENP6 conf inactive | SENP7 confirm inactive | Casp3 SENP sel inactive | Luc interf inactive
CCOc1cc(C(=S)N2CCOCC2)ccc1OS(=O)(=O)c1ccc(C)cc1	none
CN1CCN(S(=O)(=O)c2cccc(C(=O)Nc3ccc(Br)cc3Br)c2)CC1	none
O=C1/C(=C/c2ccco2)Cc2ccccc21	SENP6 inh 66 | SENP8 confirm inactive | SENP6 conf 67 | SENP7 confirm 90 | Casp3 SENP sel 72 | Luc interf inactive
O=c1[nH]c(C(Cl)(Cl)Cl)nc2ccc3ccccc3c12	SENP6 inh 88, SENP8 block-2 74 | SENP8 confirm inactive | SENP6 conf 71 | SENP7 confirm 80 | Casp3 SENP sel 60 | Luc interf inactive
O=C(OCc1ccccc1)c1ccc2c(c1)-c1ccccc1C2=O	none
Cc1cccc(C)c1NC(=O)C1(C)CSCC(=O)N1C1CCN(Cc2ccccc2)CC1 (stereo unspecified)	none (no result: SENP6 inh, SENP7 inh, Platelet DG rel, HSP90 inh, SENP8 block-2)
Nc1ncc(Br)cc1N=Cc1ccccc1	SENP6 inh 72 | SENP8 confirm inactive | SENP6 conf inactive | SENP7 confirm inactive | Casp3 SENP sel inactive | Luc interf inactive
O=C1CSC2=NCN(c3ccc4c(c3)OCO4)CN12	none
O=C(c1cc2c(ccc3ccccc32)o1)N1CCCCC1	SENP6 inh 93, SENP7 inh 91, SENP8 block-2 84 | SENP8 confirm 90 | SENP6 conf 90 | SENP7 confirm 99 | Casp3 SENP sel 86 | Luc interf 89
Cc1ccnc(NC(=O)c2oc3ccccc3c2C)c1	SENP6 inh 81.0, SENP7 inh 85.3, SENP8 block-2 72.1 (no result: HSP90 inh) | SENP8 confirm 52.0 | SENP6 conf 84.8 | SENP7 confirm 80.8 | Casp3 SENP sel 58.0 | Luc interf inactive
COC(=O)C1=CN(Cc2ccccc2)C=C(C(=O)OC)C1c1cc(F)ccc1F	none
Cc1ccccc1N=C1N=C(N)c2ccccc21	none
CCCNC(=O)CSc1nnc(-c2ccccc2Br)n1-c1cccc(C(F)(F)F)c1	SENP7 inh 54.2 | SENP8 confirm inactive | SENP6 conf inactive | SENP7 confirm inactive | Casp3 SENP sel inactive | Luc interf inactive
Cn1nnc(NC(=O)c2cccc(F)c2)n1	SENP6 inh 51 | SENP8 confirm inactive | SENP6 conf inactive | SENP7 confirm inactive | Casp3 SENP sel inactive | Luc interf inactive
CCc1nnc(NC(=O)CN2CCOCC2)s1	SENP7 inh 99 | SENP8 confirm inactive | SENP6 conf inactive | SENP7 confirm inactive | Casp3 SENP sel inactive | Luc interf inactive
Cc1cccc(C(=O)Nc2sc(C)c(-c3ccccc3)c2C#N)c1	SENP6 inh 60 | SENP8 confirm inactive | SENP6 conf inactive | SENP7 confirm 54 | Casp3 SENP sel inactive | Luc interf inactive
O=C(Nc1cccc(NC(=O)c2ccco2)c1)c1ccc2c(c1)OCCO2	none
O=C(Cn1ncc2c([nH]c3ccccc32)c1=O)N1CCc2ccccc2C1	none
COc1ccc(C)c2sc(=NC(=O)c3cccc(N4C(=O)CCC4=O)c3)n(C)c12	SENP6 inh 51, SENP7 inh 78 | SENP8 confirm inactive | SENP6 conf inactive | SENP7 confirm inactive | Casp3 SENP sel inactive | Luc interf inactive
CCOC(=O)c1sc(NC(=O)c2sccc2C)cc1C	SENP6 inh 98.8, SENP7 inh 100.5, Platelet DG rel 61.5, SENP8 block-2 96.9 | SENP8 confirm 100.1 | SENP6 conf 101.0 | SENP7 confirm 104.1 | Casp3 SENP sel 98.9 | Luc interf 96.6
N#C/C(=C/c1ccco1)c1nc2ccccc2s1	SENP7 inh 78, SENP8 block-2 86 | SENP8 confirm 82 | SENP6 conf 86 | SENP7 confirm 95 | Casp3 SENP sel 85 | Luc interf 55
C=CCn1c(=NC(=O)c2cccc(N3C(=O)CCC3=O)c2)sc2cccc(OC)c21	none
CCc1ccc(NC(=O)Nc2cccc(OC)c2)cc1	SENP7 inh 56, SENP8 block-2 53 | SENP8 confirm inactive | SENP6 conf 51 | SENP7 confirm 82 | Casp3 SENP sel inactive | Luc interf 59

High-throughput results deposited in PubChem BioAssay by several laboratories.
